Assay results from ChEMBL document CHEMBL3988442, “University of Dundee, Small-Polar-MMV Screening Library” (2021).
For some assays here: Results with a measured potency or affinity are listed apart.

What was measured:
Set-up in all cases: scale not given: direction of the effect not stated beside the values
[1] = molecular target: Protein translocase subunit SecA (Escherichia coli (strain K12)) (UniProt P10408); assay: Assay to Identify E. coli SecA ATPase Inhibitors; format: functional; conditions: 30 µM
Chain of Protein translocase subunit SecA (Escherichia coli (strain K12)) (P10408 whole entry): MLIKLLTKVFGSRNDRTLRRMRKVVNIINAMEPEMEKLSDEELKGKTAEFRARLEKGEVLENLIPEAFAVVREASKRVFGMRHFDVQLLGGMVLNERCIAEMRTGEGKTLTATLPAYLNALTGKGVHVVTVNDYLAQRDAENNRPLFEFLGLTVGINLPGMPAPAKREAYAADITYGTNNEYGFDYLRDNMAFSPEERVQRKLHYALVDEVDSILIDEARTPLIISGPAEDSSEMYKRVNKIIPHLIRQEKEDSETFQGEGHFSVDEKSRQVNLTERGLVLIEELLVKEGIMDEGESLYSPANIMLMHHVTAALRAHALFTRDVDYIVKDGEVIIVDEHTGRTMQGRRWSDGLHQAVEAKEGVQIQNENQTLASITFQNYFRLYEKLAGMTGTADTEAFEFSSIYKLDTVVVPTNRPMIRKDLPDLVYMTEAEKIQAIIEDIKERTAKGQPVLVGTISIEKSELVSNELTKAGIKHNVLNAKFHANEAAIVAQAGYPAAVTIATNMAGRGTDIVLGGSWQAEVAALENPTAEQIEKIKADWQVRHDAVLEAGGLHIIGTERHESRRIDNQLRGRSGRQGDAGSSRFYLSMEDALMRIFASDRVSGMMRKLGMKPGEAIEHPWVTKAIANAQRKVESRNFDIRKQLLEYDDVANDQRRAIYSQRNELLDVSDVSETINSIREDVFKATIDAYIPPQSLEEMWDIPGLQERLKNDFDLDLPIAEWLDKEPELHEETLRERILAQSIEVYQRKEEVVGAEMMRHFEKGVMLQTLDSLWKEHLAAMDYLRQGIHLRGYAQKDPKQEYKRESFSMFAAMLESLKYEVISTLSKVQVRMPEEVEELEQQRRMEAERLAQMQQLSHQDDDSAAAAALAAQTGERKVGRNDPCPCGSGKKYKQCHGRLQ

[2] = molecular target: T1, Ubiquitin-activating enzyme e1, putative (Leishmania donovani (strain BPK282A1)) (UniProt E9BSI1); assay: Leishmania donovani Ubiquitin Activating Enzyme (LdE1); format: functional; conditions: 30 µM
T1 sequence (whole entry): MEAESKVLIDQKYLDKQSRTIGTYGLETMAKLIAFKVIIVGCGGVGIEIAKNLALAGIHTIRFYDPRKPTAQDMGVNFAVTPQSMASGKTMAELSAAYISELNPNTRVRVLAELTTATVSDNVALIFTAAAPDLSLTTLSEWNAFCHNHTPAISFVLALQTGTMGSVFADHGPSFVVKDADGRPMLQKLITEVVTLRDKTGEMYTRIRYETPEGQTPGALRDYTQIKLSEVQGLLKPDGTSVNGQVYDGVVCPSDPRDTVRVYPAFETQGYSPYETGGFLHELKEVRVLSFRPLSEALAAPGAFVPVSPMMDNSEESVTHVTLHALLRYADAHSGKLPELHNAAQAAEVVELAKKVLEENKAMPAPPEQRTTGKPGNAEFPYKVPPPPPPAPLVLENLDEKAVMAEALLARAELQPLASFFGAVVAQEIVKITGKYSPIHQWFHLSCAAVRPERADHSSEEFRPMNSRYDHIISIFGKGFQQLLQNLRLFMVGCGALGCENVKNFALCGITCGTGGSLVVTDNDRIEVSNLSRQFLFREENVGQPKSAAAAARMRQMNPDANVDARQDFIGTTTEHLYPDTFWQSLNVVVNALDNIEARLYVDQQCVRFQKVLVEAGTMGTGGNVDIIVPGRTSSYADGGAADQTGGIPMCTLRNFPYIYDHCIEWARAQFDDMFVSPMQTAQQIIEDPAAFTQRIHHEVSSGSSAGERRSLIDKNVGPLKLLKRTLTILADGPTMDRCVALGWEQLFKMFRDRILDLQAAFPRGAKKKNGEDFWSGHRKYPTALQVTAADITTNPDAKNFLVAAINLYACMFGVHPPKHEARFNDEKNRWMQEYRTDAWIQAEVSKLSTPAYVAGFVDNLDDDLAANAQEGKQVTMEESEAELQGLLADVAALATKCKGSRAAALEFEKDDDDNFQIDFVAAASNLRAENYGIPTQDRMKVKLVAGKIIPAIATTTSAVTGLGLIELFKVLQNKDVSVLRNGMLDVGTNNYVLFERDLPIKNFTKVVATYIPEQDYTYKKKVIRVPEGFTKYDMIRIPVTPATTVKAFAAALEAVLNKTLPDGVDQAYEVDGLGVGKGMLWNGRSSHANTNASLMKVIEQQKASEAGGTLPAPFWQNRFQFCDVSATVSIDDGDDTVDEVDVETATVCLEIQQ

[3] = molecular target: AMP-activated protein kinase, AMPK (Homo sapiens) (UniProt P54646+O43741+P54619+Q9UGJ0+Q9Y478+Q13131+Q9UGI9); assay: AMP-dependent Kinase enzyme assay. An in vitro enzyme assay that detects ADP turnover that is directly proportional to AMPK activity. This uses naive AMPK that is activated during the assay with MK-8722; format: functional; conditions: 30 µM
[4] = molecular target: Sialic acid-binding Ig-like lectin 9 (Homo sapiens) (UniProt Q9Y336); assay: Hs-Siglec9 ALPHAscreen SOP 20170721; conditions: 10 µM
Chain of Sialic acid-binding Ig-like lectin 9 (Homo sapiens) (Q9Y336 whole entry): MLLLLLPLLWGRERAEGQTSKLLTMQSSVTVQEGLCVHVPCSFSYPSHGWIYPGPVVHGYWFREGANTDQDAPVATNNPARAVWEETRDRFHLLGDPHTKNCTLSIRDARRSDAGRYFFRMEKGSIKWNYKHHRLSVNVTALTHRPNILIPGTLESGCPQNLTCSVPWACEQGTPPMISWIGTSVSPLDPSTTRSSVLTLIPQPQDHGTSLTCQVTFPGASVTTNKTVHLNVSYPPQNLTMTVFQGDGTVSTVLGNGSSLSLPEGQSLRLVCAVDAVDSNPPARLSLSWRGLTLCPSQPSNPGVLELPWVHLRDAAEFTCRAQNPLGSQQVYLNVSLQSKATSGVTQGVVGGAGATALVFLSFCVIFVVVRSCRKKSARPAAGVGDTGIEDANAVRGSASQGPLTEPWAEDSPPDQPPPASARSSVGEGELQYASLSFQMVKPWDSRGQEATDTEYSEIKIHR

Trypanosoma cruzi = assay: Trypanosoma cruzi phosphomannomutase and mannose-1-phosphate guanylyltransferase assay; format: functional; conditions: 10 µM
[5] = molecular target: T2, Arginase-2, mitochondrial (Homo sapiens) (UniProt P78540); assay: in vitro enzyme assay to detect the production of urea directly proportional to the activity of Arginase II; format: functional; conditions: 33.3 µM; note: in the data most compounds retested in dose-response had high values
T2 sequence (whole entry): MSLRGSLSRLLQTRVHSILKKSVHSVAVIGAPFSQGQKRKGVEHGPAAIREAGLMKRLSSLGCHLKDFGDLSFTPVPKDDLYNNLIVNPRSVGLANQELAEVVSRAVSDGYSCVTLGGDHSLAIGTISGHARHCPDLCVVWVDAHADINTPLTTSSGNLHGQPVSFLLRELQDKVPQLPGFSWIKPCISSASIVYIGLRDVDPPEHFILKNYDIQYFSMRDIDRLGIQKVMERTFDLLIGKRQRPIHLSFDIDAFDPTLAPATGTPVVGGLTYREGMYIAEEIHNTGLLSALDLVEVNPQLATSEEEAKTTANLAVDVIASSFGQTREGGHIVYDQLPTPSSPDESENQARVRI

[6] = molecular target: T3, Proteasome subunit beta (Trypanosoma cruzi) (UniProt O96673); assay: Trypanosoma cruzi proteasome chymotrypsin-like activity (TcProtChymo) assay.; note: in the data most compounds retested in dose-response had high values; format: functional; conditions: 9.37 µM
T3 sequence (whole entry): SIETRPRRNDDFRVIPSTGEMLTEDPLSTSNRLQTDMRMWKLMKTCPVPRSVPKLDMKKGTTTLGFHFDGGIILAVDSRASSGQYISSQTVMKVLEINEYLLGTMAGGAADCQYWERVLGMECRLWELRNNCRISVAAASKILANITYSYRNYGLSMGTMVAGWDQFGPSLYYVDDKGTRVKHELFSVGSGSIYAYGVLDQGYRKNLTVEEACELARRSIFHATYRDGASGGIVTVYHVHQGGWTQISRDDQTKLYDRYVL

Homo sapiens = species: Homo sapiens; assay: To identify inhibition of the IFN signalling (Jak-Stat) pathway via expression of an eGFP reporter gene under the control of an IFN-stimulated response element (ISRE) containing MxA promoter.; format: functional; conditions: 30 µM
[7] = molecular target: T4, Tyrosyl-tRNA synthetase, putative (Trypanosoma cruzi (strain CL Brener)) (UniProt Q4DSP6); assay: Trypanosoma cruzi tyrosyl tRNA synthetase (TcYRS) _High Tyrosine SOP; format: functional; conditions: 30 µM; note: in the data most compounds retested in dose-response had high values
T4 sequence (whole entry): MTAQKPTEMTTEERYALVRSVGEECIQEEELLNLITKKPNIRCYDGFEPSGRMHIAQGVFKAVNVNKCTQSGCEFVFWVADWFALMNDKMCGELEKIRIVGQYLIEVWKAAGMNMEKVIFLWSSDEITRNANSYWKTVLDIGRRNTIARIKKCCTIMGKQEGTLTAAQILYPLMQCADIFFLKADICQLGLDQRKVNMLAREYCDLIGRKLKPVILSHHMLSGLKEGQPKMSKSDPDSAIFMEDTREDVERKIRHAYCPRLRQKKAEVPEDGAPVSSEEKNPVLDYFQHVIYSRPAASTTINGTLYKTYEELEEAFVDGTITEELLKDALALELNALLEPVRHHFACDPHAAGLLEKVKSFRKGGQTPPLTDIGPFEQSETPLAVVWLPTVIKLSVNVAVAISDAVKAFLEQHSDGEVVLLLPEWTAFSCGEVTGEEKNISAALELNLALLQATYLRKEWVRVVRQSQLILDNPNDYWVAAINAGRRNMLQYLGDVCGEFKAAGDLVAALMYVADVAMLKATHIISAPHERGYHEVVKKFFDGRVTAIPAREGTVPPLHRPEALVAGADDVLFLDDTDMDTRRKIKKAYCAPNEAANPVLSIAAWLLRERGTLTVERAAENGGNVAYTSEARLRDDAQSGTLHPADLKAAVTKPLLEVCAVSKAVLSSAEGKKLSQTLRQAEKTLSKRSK

[8] = molecular target: T4, Tyrosyl-tRNA synthetase, putative (Trypanosoma cruzi (strain CL Brener)); assay: Trypanosoma cruzi tyrosyl tRNA synthetase (TcYRS) SOP; format: functional; conditions: 30 µM
[9] = molecular target: Chromo domain-containing protein 1 (Saccharomyces cerevisiae (strain ATCC 204508 / S288c) (Baker's yeast)) (UniProt P32657); assay: ScCHD-1 Enzyme Inhibition Assay; format: functional; conditions: 30 µM; note: in the data most compounds retested in dose-response had high values
Chain of Chromo domain-containing protein 1 (Saccharomyces cerevisiae (strain ATCC 204508 / S288c) (Baker's yeast)) (P32657 whole entry, the tested form may be a part): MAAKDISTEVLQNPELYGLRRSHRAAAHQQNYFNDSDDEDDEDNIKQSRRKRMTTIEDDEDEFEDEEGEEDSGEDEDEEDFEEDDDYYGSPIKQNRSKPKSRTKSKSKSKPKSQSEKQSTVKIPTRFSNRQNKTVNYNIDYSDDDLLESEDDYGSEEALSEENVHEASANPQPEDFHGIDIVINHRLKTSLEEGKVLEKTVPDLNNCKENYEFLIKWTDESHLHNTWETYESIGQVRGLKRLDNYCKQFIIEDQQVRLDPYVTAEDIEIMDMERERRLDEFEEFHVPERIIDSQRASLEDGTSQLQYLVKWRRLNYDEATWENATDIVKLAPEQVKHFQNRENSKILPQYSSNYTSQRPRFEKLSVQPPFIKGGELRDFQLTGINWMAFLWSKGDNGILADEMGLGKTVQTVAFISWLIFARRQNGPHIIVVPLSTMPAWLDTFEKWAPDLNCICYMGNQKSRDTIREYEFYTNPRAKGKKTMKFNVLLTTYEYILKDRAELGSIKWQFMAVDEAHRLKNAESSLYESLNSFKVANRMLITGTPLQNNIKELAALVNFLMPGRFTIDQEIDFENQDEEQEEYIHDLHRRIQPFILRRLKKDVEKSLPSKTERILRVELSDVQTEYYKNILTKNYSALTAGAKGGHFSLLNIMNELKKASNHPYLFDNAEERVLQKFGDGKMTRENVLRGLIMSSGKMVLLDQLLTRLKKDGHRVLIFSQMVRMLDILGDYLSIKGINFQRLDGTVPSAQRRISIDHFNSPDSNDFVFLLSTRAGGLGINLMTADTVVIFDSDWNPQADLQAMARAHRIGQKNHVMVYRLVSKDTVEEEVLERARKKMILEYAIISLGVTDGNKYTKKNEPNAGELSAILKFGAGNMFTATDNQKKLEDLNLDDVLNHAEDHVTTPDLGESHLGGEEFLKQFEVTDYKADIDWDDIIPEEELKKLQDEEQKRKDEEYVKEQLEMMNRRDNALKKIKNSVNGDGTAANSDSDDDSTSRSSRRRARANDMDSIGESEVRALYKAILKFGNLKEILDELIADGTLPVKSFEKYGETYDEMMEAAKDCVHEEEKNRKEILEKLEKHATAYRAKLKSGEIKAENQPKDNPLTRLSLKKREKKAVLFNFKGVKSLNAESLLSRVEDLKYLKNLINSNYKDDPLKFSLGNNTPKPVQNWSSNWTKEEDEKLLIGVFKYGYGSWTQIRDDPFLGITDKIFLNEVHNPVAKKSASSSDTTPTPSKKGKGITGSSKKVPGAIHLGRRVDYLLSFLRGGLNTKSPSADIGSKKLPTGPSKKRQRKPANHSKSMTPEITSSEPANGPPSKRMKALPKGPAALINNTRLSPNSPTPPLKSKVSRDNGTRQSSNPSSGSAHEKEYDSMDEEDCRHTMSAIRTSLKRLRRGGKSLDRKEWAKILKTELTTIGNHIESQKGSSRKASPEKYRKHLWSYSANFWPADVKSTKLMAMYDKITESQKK

Compound	Percent Effect [1] [%]	Percent Effect [2] [%]	Percent Effect [3] [%]	Percent Effect [4] [%]	Percent Effect (Trypanosoma cruzi) [%]	Percent Effect [5] [%]	Percent Effect [6] [%]	Percent Effect (Homo sapiens) [%]	Percent Effect [7] [%]	Percent Effect [8] [%]	Percent Effect [9] [%]
Cc1cnn(CC2CN(CC(=O)Nc3nnc(C)s3)CCO2)c1 (configuration not stated)	-5.89	13.2	0.773	3.55	7.71	-0.766	6.01	-6.29	3.43	12.2	-12.5
CN(C)CCN1C[C@@H]2CN(C(=O)c3ccsc3)C[C@@H]2C1=O	-7.36	5.2	0.643	5.55	-3.25	0	5.66	20.3	0	1.24	1.29
Cn1nc(C2CCCN(Cc3cccc(F)c3)C2)c2nccnc21 (configuration not stated)	-3.38	9.46	9.97	14.6	6.13	-1.62	9.05	13.8	2.15	16.9	-15.8
Cc1cc(C)n(-c2cncc(NCCNC(=O)CC3CCCC3)n2)n1	-5.92	5.41	16.2	27.9	0.489	1.24	8.67	-10.2	1.07	8.64	-4.7
Cn1ccnc1CN1CCN(CCOc2ccccc2C#N)CC1	-0.0443	21.1	4.11	-9.14	-3.83	5.4	5.67	18.9	7.39	13.6	-1.99
COc1ccc(C(O)CNC(=O)NCc2csc(C)n2)cc1 (configuration not stated)	-3.31	18.9	1.28	1.81	6.41	-2.03	19.6	11.3	7.92	-8.54	-6.16
CC(=O)NCC(=O)N1CCN(CC2CC2)c2ncccc2C1	-4.55	8	8.23	6.27	-0.394	-0.233	11	0.904	9.57	16.7	-2.61
Cc1cnc(N2CC3(CCN(C(=O)c4ccoc4)C3)C2)nc1	-4.42	5.2	2.7	2.78	-3.64	-30.3	15	1.13	0	1.24	-4.73
Cn1cc(C2CC(=O)NC23CCN(CC2CC2)CC3)cn1 (configuration not stated)	-4.62	5.33	-4.75	13.8	2.32	4.12	10.1	0.353	1.04	10	-6.87
COCCC(=O)N1CC[C@@H](N(C)C)[C@@H]1Cc1ccccc1	-3.9	5.33	10.6	4.93	-0.394	-1.17	5.37	-2.67	5.32	6.41	-0.866
Cn1cc(CN2CCc3onc(COc4cccnc4)c3C2)cn1	6.35	14.7	17.2	-10.2	-9.43	-5.11	16.6	11.8	0	5.13	-10.7
COCCN(Cc1ccc(F)cc1Cl)C(=O)c1cccc[n+]1[O-]	-4.42	-1.39	3.97	-0.933	-1.65	6.18	12.3	-7.04	1.05	7.69	-2.92
CC(NC(=O)NCC1(c2ccccc2)CCC1)c1nncn1C (configuration not stated)	-3.15	13.2	-7.01	-5.58	-5.7	8.63	5.67	-2.94	5.42	16.1	-6.58
O=C(Nc1nncs1)NC1CCOc2ccccc21 (configuration not stated)	-3.81	2.74	5.12	-2.09	-6.55	-0.399	9.85	17	2.08	13.6	-8.1
COc1ccc(CN(C)C(=O)NCc2c(C)cc(C)[nH]c2=O)cc1	-4.97	15.8	-2.27	-2.15	-0.84	1.08	2.12	9.7	3.45	18.5	-0.177
Cc1ncc2c(n1)CN(Cc1nnc(-c3occc3C)o1)CC2	-2.4	18.9	-24.9	14.5	6.04	2.03	6.82	-0.684	22.8	30.5	-8.36
Cc1ccsc1CN(C)C(=O)Cn1nc(-c2ccc(F)cc2)oc1=O	-0.652	13.2	1.09	-2.29	3.8	-3.55	22.5	10.2	-8.51	0	-6.06
Cc1nn(C(C)C)c(C)c1NC(=O)c1ccccc1	-2.77	2.74	-0.803	6.74	4.17	-2.4	14.5	-0.0619	7.29	-3.7	-1.66
CC(NC1(CNC(=O)Cn2cccn2)CCOCC1)c1ccccc1 (configuration not stated)	-5.93	13.5	-3.26	21.8	6.35	3.72	9.01	-4.77	0	16.1	-5.87
O=C(NCCCN1CCCCC1)c1ccc(-n2ccc3ccccc32)s1	-0.638	-23.4	-0.0111	-2.17	11.1	-9.68	9.4	22.6	-3.17	1.28	1.91
CCc1cnc(N2CCC3(CC2)CN(c2cccnc2)C(=O)CO3)nc1	-5.43	0	2.98	-2.45	-3.03	-4.78	7.01	26.6	-4.32	-7.69	6.26
O=C(NC1CC1)[C@H]1CC[C@@H]2[C@@H](CCN2c2ncc(F)cn2)O1	-3.27	2.6	0.23	1.05	-0.688	-2.76	4.16	11	3.23	1.24	134
